# Results: PubChem BioAssay AID1159580 (chemical genetic matrix, 2015)
# In all, about 5,500 compounds went through this assay and about 2,000 (36%) were called active. Roughly 18% stayed inconclusive and do not appear here. The list shows a part of the results. Unmarked numbers belong to inactive results. Rule as the data show it: active = normalized growth mostly below about 0.91 (no sharp cut-off); inconclusive = no clear call, values can overlap the other calls; inactive = mostly above about 0.92.
# Assay: chemical genetic growth profiling, strain panel (AID 1159580);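 also: tested at 20 µM; growth read once vehicle control cultures reached saturation at 30 °C; 1 = growth at the plate median or of vehicle wells; lower values mean less growth of the strain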
# Settings: S. cerevisiae deletion strains, growth OD
# [1] = locus YDL101C, strain DUN1, active compounds read low
# [2] = locus YHR030C, strain SLT2, active compounds read low
compound,measurement,setting,value
CCOC(=O)c1ccc(Oc2ccc(Cl)cc2Cl)c([N+](=O)[O-])c1,normalized growth,"locus YAL013W, strain DEP1, active compounds read low",1
same,normalized growth,"locus YBR229C, strain ROT2, active compounds read low",0.993
same,normalized growth,[1],0.992
same,normalized growth,"locus YDR150W, strain NUM1, active compounds read low",1.01
same,normalized growth,"locus YEL061C, strain CIN8, active compounds read low",0.959
same,normalized growth,"locus YGR078C, strain PAC10, active compounds read low",1.01
same,normalized growth,[2],0.883
same,normalized growth,"locus YHR087W, strain rtc3, active compounds read low",0.998
same,normalized growth,"locus YJL187C, strain SWE1, active compounds read low",0.99
same,normalized growth,"locus YJR043C, strain POL32, active compounds read low",0.996
same,normalized growth,"locus YJR075W, strain HOC1, active compounds read low",0.968
same,normalized growth,"locus YLR039C, strain RIC1, active compounds read low",1
same,normalized growth,"locus YLR058C, strain SHM2 (second series), active compounds read low",0.99
same,normalized growth,"locus YLR085C, strain ARP6, active compounds read low",0.92
same,normalized growth,"locus YLR262C, strain YPT6, active compounds read low",1.01
same,normalized growth,"locus YML094W, strain GIM5, active compounds read low",0.975
same,normalized growth,"locus YMR219W, strain ESC1, active compounds read low",0.997
same,normalized growth,"locus YMR263W, strain SAP30, active compounds read low",0.996
same,normalized growth,"locus YNL128W, strain TEP1, active compounds read low",0.987
same,normalized growth,"locus YNL153C, strain GIM3, active compounds read low",0.998
same,normalized growth,"locus YNL298W, strain CLA4 (second series), active compounds read low",0.961
same,normalized growth,"locus YNL322C, strain KRE1, active compounds read low",1
same,normalized growth,"locus YNR030W, strain Alg12, active compounds read low",0.959
same,normalized growth,"locus YOL006C, strain TOP1, active compounds read low",0.81
same,normalized growth,"locus YPL055C, strain LGE1, active compounds read low",0.961
same,normalized growth,"locus YPL241C, strain CIN2, active compounds read low",0.958
same,normalized growth,"locus YPR135W, strain CTF4, active compounds read low",0.918
O=[N+]([O-])c1ccsc1Oc1cccc(C(F)(F)F)c1,normalized growth,"locus YAR019C, strain CDC15, active compounds read low",0.945
same,normalized growth,"locus YBL105C, strain PKC1, active compounds read low",0.986
same,normalized growth,"locus YBR135W, strain CKS1, active compounds read low",0.95
same,normalized growth,"locus YBR136W, strain MEC1, active compounds read low",0.976
same,normalized growth,"locus YBR160W, strain CDC28, active compounds read low",1.01
same,normalized growth,"locus YDL017W, strain CDC7, active compounds read low",0.987
same,normalized growth,"locus YDL028C, strain MPS1, active compounds read low",0.989
same,normalized growth,[1],0.958
same,normalized growth,"locus YDL108W, strain KIN28, active compounds read low",0.979
same,normalized growth,"locus YDL132W, strain cdc53, active compounds read low",0.946
same,normalized growth,"locus YDL214C, strain PRR2, active compounds read low",0.909
same,normalized growth,"locus YDR052C, strain DBF4, active compounds read low",0.989
same,normalized growth,"locus YDR054C, strain cdc34, active compounds read low",0.929
same,normalized growth,"locus YDR226W, strain ADK1, active compounds read low",0.973
same,normalized growth,"locus YDR477W, strain SNF1, active compounds read low",0.876
same,normalized growth,"locus YER123W, strain YCK3, active compounds read low",0.814
same,normalized growth,"locus YER133W, strain GLC7, active compounds read low",0.831
same,normalized growth,"locus YFL009W, strain cdc4, active compounds read low",0.925
same,normalized growth,"locus YFL029C, strain CAK1, active compounds read low",0.94
same,normalized growth,"locus YFR003C, strain YPI1, active compounds read low",0.984
same,normalized growth,"locus YFR019W, strain FAB1, active compounds read low",0.927
same,normalized growth,"locus YFR028C, strain CDC14, active compounds read low",0.955
same,normalized growth,"locus YGR040W, strain KSS1, active compounds read low",0.857
same,normalized growth,"locus YGR052W, strain FMP48, active compounds read low",0.88
same,normalized growth,"locus YGR092W, strain DBF2, active compounds read low",0.769
same,normalized growth,[2],1.26 [resistant] (active)
same,normalized growth,"locus YHR079C, strain IRE1, active compounds read low",0.962
same,normalized growth,"locus YHR082C, strain KSP1, active compounds read low",0.907
same,normalized growth,"locus YHR205W, strain SCH9, active compounds read low",0.872
same,normalized growth,"locus YIL147C, strain SLN1, active compounds read low",0.979
same,normalized growth,"locus YJL095W, strain BCK1, active compounds read low",0.861
same,normalized growth,"locus YJL128C, strain PBS2, active compounds read low",0.939
same,normalized growth,"locus YJL157C, strain FAR1, active compounds read low",0.887
same,normalized growth,"locus YJR016C, strain ILV3, active compounds read low",0.952
same,normalized growth,"locus YJR066W, strain TOR1 (second series), active compounds read low",0.71
same,normalized growth,"locus YJR066W, strain TOR1, active compounds read low",0.926
same,normalized growth,"locus YKL048C, strain ELM1, active compounds read low",0.912
same,normalized growth,"locus YKL067W, strain YNK1, active compounds read low",0.905
same,normalized growth,"locus YKL101W, strain HSL1, active compounds read low",0.931
same,normalized growth,"locus YKL193C, strain SDS22, active compounds read low",0.944
same,normalized growth,"locus YKL203C, strain TOR2, active compounds read low",0.887
same,normalized growth,"locus YLR113W, strain HOG1, active compounds read low",0.821 (active)
same,normalized growth,"locus YLR133W, strain CKI1, active compounds read low",0.936
same,normalized growth,"locus YLR403W, strain SFP1, active compounds read low",0.852
same,normalized growth,"locus YML070W, strain DAK1, active compounds read low",0.895
same,normalized growth,"locus YMR001C, strain CDC5, active compounds read low",0.956
same,normalized growth,"locus YMR205C, strain PFK2 (second series), active compounds read low",0.911
same,normalized growth,"locus YMR277W, strain FCP1, active compounds read low",0.94
same,normalized growth,"locus YNL006W, strain LST8, active compounds read low",0.946
same,normalized growth,"locus YNL020C, strain ARK1, active compounds read low",0.925
same,normalized growth,"locus YNL161W, strain CBK1, active compounds read low",0.972
same,normalized growth,"locus YNL183C, strain NPR1, active compounds read low",0.869
same,normalized growth,"locus YNL207W, strain RIO2, active compounds read low",0.96
same,normalized growth,"locus YNL222W, strain SSU72, active compounds read low",0.972
same,normalized growth,"locus YNL307C, strain MCK1 (second series), active compounds read low",0.939
same,normalized growth,"locus YOL078W, strain AVO1, active compounds read low",0.93
same,normalized growth,"locus YOL136C, strain PFK27, active compounds read low",0.89
same,normalized growth,"locus YOR061W, strain CKA2, active compounds read low",0.88
same,normalized growth,"locus YOR119C, strain RIO1, active compounds read low",0.883
same,normalized growth,"locus YOR231W, strain MKK1, active compounds read low",0.849
same,normalized growth,"locus YOR329C, strain SCD5, active compounds read low",0.984
same,normalized growth,"locus YPL031C, strain PHO85, active compounds read low",0.842
same,normalized growth,"locus YPL153C, strain RAD53, active compounds read low",0.846
same,normalized growth,"locus YPL204W, strain HRR25, active compounds read low",0.845
same,normalized growth,"locus YPL209C, strain IPL1, active compounds read low",0.984
same,normalized growth,"locus YPL256C, strain CLN2, active compounds read low",0.991
same,normalized growth,"locus YPR025C, strain CCL1, active compounds read low",0.98
same,normalized growth,"locus YPR106W, strain ISR1, active compounds read low",0.966
same,normalized growth,"locus YPR111W, strain DBF20, active compounds read low",0.96
same,normalized growth,"strain NNK1, active compounds read low",0.976
same,normalized growth,"strain TSCII, active compounds read low",0.932
